# Test results as given in the OligoGym collection.
# Biological target: ACTL6A
# Test: pooled miR-30 sensor sort-seq; sequence = guide strand
# Details: shRNA
# Note: reference of the scale not given here.
row,Sequence,sensor-assay potency score (higher = more potent)
1,TTTATCGCCATCTATTTCCATT,-1.13
2,TAATTGTGCCAAGACCTCGTAA,-0.587
3,TTACACATATAATTGTGCCAAG,-1.42
4,TTGACATGCATTTTGTAGGTAT,0.179
5,TTGTGGTGACAACATGACTGAC,-0.897
6,TTGCTCTAGTATTCCACGGTGC,-0.281
7,TAGTATTCCACGGTGCCTCTGA,0.0107
8,ATAGCTTGGAAACTATCCCAGT,-0.733
9,TTAGTATCTATGTAGTAGGTGG,0.198
10,TAGTGTTCAAACATTAACTCTG,0.293
11,TTTTCTGAGACAGCTCTCTATT,-0.807
12,TTACACTGCCATAGAGACCTGG,-0.411
13,TAGTAATAAAGTCTCCAGCAAG,-1.21
14,TCCTTCTTCATATTCTTGCTTG,-0.909
15,TAACCTGAGGCAACTTCTCTTT,-0.605
16,TTGAATCTGACACTTGAAGTAC,-0.0659
17,TTGCTTGGAAATCCACATCTGT,-0.451
18,AATAGCTTGGAAACTATCCCAG,-0.568
19,TTGAAGGACATAGCCATCGTGG,-0.822
20,TTTGCAATCAATTTCAACCGCA,0.585
21,TGACTGACTCCTAACATTGTGT,-0.541
22,TACACTGCCATAGAGACCTGGT,-0.00757

# Biological target: ACTR3B
# Test: as above
# Details: shRNA
row,Sequence,sensor-assay potency score (higher = more potent)
1,TACGACATTCTTATACAGCGGG,-0.141
2,TACTGTTTGATCCACTTCCGGG,-0.539
3,TTCATCAACAACATCTGAGATG,-0.638
4,TATAACAAACTTCTTCTGGTTG,-0.5
5,TTGATCGCATTGATACCCGTGT,-0.213
6,TCTATAACAAACTTCTTCTGGT,0.599
7,TTTAAAAACCACTTGCTCCATG,-0.231
8,TTCTGCAAGATACTCTCTGTTT,-0.433
9,TTACATAACCTTCTGCCACTGG,0.166
10,TTGAGCTTGGTCAACTACCTTT,-0.378
11,TACTTCATCAACAACATCTGAG,0.487
12,TTACTTCATCAACAACATCTGA,-0.87

# Biological target: ACYP1
# Test: as above
# Details: shRNA
row,Sequence,sensor-assay potency score (higher = more potent)
1,TATTAACACACAATAGTTCTAT,0.336
2,TAGGACTTCCTCTTGTTTCAAG,-0.653
3,TTCATAATCCACTGATATCAGG,-1.09
4,TAATATTAACACACAATAGTTC,-0.41
5,TTGTGTACAGTGGTAATCCTTC,-0.227
6,TCTTGTTTCAAGCCATTCCTGC,-0.475
